# PostGolgi ctrl = growth inhibition of yeast control strain, primary screen, counter-screen for post-Golgi transport modulator project. efflux-deficient yeast background strain, growth absorbance A615, 16 h. inhibition, % at 10 µM. 5% of 98,000 active
# Cav3 T inh = Cav3.2 calcium influx blockers – cell-based, Fluo-4 calcium fluorescence, FDSS, MLSMR library, primary screen | Voltage-dependent T-type calcium channel subunit alpha-1H (Homo sapiens), O95180 | Cav3.2-expressing cells; stronger effect = lower value | B-score at 10 µM | 4% of 100,000 active | AID 449739, 2010;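 active = single-dose well whose peak fluorescence ratio is a statistical outlier from its plate by either plate-standardised score or position-corrected B-score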
# sEH inh = soluble epoxide hydrolase inhibitors, primary screen, biochemical, human sEH; 0.34% of 91,000 active; AID 707, 2007; inhibition, % at 2 µM; recombinant human sEH enzymatic activity assay; Bifunctional epoxide hydrolase 2 (Homo sapiens), P34913; in the data active = inhibition above about 80%
# PostGolgi yeast = phenotypic screen on post-Golgi transport, primary screen; inhibition, % at 10 µM; post-Golgi transport phenotypic cell assay; 0.9% of 98,000 active;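 also: yeast cells grown in 1536-well plates; yeast grown about 18 h at 30C before absorbance read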
# sEH act = soluble epoxide hydrolase activators, primary screen, biochemical, human sEH | Bifunctional epoxide hydrolase 2 (Homo sapiens), P34913 | activation, % at 2 µM | purified human sEH enzymatic activity, activator screen | 0.04% of 91,000 active; in the data active = activation above about 37%
# * = called active by the depositor; . = no result shown. A selection: hits, their analogues and other compounds. The true share with any hit is near 7.8%. Rule as the data show it, unless noted: active = inhibition above about 30%; inactive = the rest.
SMILES,PostGolgi ctrl,Cav3 T inh,sEH inh,PostGolgi yeast,sEH act
Cc1cc(NC(=O)CSc2nc(CCC3CCCC3)nc3ccccc23)no1,22,-8.7*,12,0,-10
CCOc1nc(SCCOc2ccccc2)nc(N(C)C)n1,5,-3,.,41*,.
COc1ccc(NC(=O)c2cc([N+](=O)[O-])nn2Cc2ccccc2)c(C)c1,8,-0.032,19,1,-18
O=C(Oc1ccc(Cl)c2ccccc12)N1CCCCC1,16,-0.9,-14,4,14
O=c1c(Cl)c(NCCCO)cnn1-c1nc2ccccc2[nH]1,-4,3.1*,.,8,.
COC(=O)C1=C(O)C(C(=O)OC)C(c2ccc(C)cc2)C(C#N)(C#N)C1c1ccc(C)cc1 (centres undefined),.,-5.6*,-27,.,26
CSc1ccc(S(=O)(=O)Nc2ccc(F)cc2)cc1,5,-5.1*,10,-4,-6
O=C(NC1CCCCC1)C(c1ccncc1)N(Cc1ccccc1)C(=O)c1ccc(-c2ccccc2)[nH]1 (centres undefined),12,.,-4,9,8
CCc1ccccc1NC(=O)CSc1nnc(Cn2nnc3ccccc32)n1C,.,0.69,10,.,-5
O=C(CN(c1ccc(F)cc1)S(=O)(=O)c1ccc2c(c1)OCCO2)Nc1ccccc1,7,-0.53,-18,33*,21
CN(C)C(=O)NC(Nc1ccc(Cl)cc1Cl)C(Cl)(Cl)Cl (centres undefined),9,-2.1,6,7,-8
Oc1ccc(Nc2nc(NCC3CCCO3)c3ccccc3n2)cc1 (centres undefined),7,-0.65,-5,4,4
CC(C)CCn1c(SCC#N)nc2c(sc3ccccc32)c1=O,5,0.65,4,5,-3
Cc1sc(-c2ccncc2)nc1OC(=O)c1ccccc1,7,-0.042,4,2,-5
CC(C)(C)C(=O)CC1(O)C(=O)N(Cc2ccccc2)c2ccccc21 (centres undefined),-2,0.16,0,5,3
COc1ccc2c(c1)C(=NN)c1cc(OC)ccc1-2,3,0.33,-20,11,19
Clc1ccc(OCCCc2nc(-c3cccnc3)no2)c(Cl)c1,34*,-3.7,-9,-3,8
CCc1ccc(-c2nc(CN3CCCC(C(=O)NCCc4ccc(OC)c(OC)c4)C3)c(C)o2)cc1 (centres undefined),3,-5.8*,12,7,-11
CC(=O)C1=C(C)NC(SCC(=O)c2ccc(Cl)cc2)=C(C#N)C1c1ccco1 (centres undefined),26,-4.5*,4,-2,0
CN(C)S(=O)(=O)c1cccc(C(=O)N(Cc2ccc(F)cc2)Cc2ccco2)c1,7,-4.5*,0,-6,3
Cc1cc(C(=O)O)c(CSCc2cc(C(=O)O)oc2C)o1,5,.,7,-14,-12
Cc1ccc(SCC(=O)Nc2ccccc2C(=O)O)cc1,5,-1.7,8,3,-8
COc1ccc2c(c1)N(C)C(=O)CC(c1ccccc1)=N2,-2,-1.6,4,-6,-2
CCc1ccc2[nH]c(=O)c(C(c3nnnn3CCOC)N3CCN(c4ccc(F)cc4)CC3)cc2c1 (centres undefined),5,-5.7*,-3,-1,4
Cc1ccc(CSCCNC(=O)c2ccc(N(C)S(=O)(=O)c3ccccc3)cc2)cc1,11,-5.6*,38,7,-38
SMILES,PostGolgi ctrl,Cav3 T inh,sEH inh,PostGolgi yeast,sEH act
CN(C)S(=O)(=O)Oc1ccsc1C(=O)Nc1cccc(Cl)c1Cl,32*,-2,-2,-10,4
COc1ccc(-n2c(SCC(=O)Nc3sc4c(c3C#N)CCCC4)nnc2-c2ccccc2OC)cc1,.,-6.3*,2,.,2
C#CCNC(=O)C1=C[C@H](c2ccc(C(F)(F)F)cc2)C[C@H](OCCCCO)O1,.,-0.15,.,.,.
COc1ccc(OC)c(C(=O)CSc2nnc(Cc3cccs3)n2CCc2ccccc2)c1,16,-1.4,0,0,1
Cc1sc2ncnc(NCC(C)(C)N3CCOCC3)c2c1C,-3,1.9,0,-3,1
O=C(c1cccc(COc2ccc(Cl)cc2Cl)c1)N1CCN(c2ccccn2)CC1,68*,-6.2*,-18,4,18
O=C(Nc1nccs1)c1ccc(S(=O)(=O)NCc2cccs2)cc1,12,-0.037,8,1,-8
CCC(=O)Nc1nc(-c2ccccc2)ns1,.,-0.018,6,.,-4
Cc1c(NC(=O)/C=C/c2cn(-c3ccccc3)nc2-c2ccccc2)c(=O)n(-c2ccccc2)n1C,7,-4.5*,-13,0,15
COc1cccc(NC(=O)c2ccccc2-c2nc(-c3ccccc3)no2)c1,42*,-0.53,12,-3,-14
CCCCC1=CC2=CC(=O)C(C)(OC(=O)c3ccc(Cl)nc3)C(=O)C2=CO1 (centres undefined),.,0.0075,.,.,.
O=C1CC(c2ccc(Cl)c(Cl)c2)CC(O)=C1C=NCCN1CCNCC1 (centres undefined),37*,-1.9,.,14,.
COC(=O)c1[nH]c2cc(C)ccc2c1NC(=O)CN1CCN(c2ccccc2OC)CC1,6,-1.4,-5,5,5
C/C=C/C=C/C(=O)N1CC[C@]23c4ccccc4N[C@H]4N(C)c5cccc6c5[C@]42CCN([C@H]6C2OC2(C)C)[C@H]13 (some centres undefined),.,-4.5*,.,.,.
COC(=O)c1cccc(Oc2nc3c(c(=O)n(C)c(=O)n3C)n2C(C)C)c1,5,.,-31,-11,29
N#CC1=C(N)Oc2c(ccc3ccccc23)C1c1ccsc1 (centres undefined),49*,.,7,-2,-1
CCOC(=O)C(C(=O)OCC)C(Nc1ccc(Br)cc1)c1ccccc1 (centres undefined),11,-0.21,-13,-6,13
CS(=O)(=O)c1nc(-c2ccccc2)cc(-c2ccccc2)c1C#N,54*,0.64,1,2,-1
Cc1ccc2c(CC(=O)O)coc2c1,2,1.1,-7,0,7
COC(=O)c1ccc(NC(=O)Cn2nc(-c3ccncc3)nc2SCC(=O)Nc2nccs2)cc1,3,-0.63,-13,11,10
O=C(CSCc1ccc(Cl)cc1)c1ccco1,0,-1.3,.,5,.
O=C(Cc1ncc(C(F)(F)F)cc1Cl)N1CCN(c2ccccn2)CC1,7,0.92,-6,-1,4
CC1(C)Cc2c(C#N)c(N3CCN(C(=O)c4ccco4)CC3)nc(Cc3ccccc3)c2CO1,17,-4.6*,-5,3,4
Cc1c(C(=O)c2ccc(Cl)cc2Cl)cnc2cc3c(cc12)OCO3,.,-4*,-4,.,4
O=C(NNC(=S)NC(=O)C12CC3CC(CC(C3)C1)C2)c1ccncc1,48*,-4.3*,3,42*,-5
Cc1ccc(-c2csc3ncnc(SCC(=O)Nc4nnc(C)s4)c23)cc1,33*,0.001,-12,-5,14
